{"source": "the emibetuzumab library of Makowski et al. (2022)", "parents": {"B1": {"name": "VH:VL chains; a variant is named by its letters at X, in order (parent)", "chain 1": "QVQLVQSGAEVKKPGASVKVSCKASGYTFTDYXMHWVRQAPGQGLEWMGXVNPNXXXTTYNQKFEGRVTMTTDTSTSTAYMELRSLRSDDTAVYYCARXNXLDXWGQGTTVTVSS", "chain 2": "DIQMTQSPSSLSASVGDRVTITCSVSSSVSSIYLHWYQQKPGKAPKLLIYSTSNLASGVPSRFSGSGSGTDFTLTISSLQPEDFATYYCQVYSGYPLTFGGGTKVEIK"}}, "note": "The list shows a part of the results. No count for the full screen is at hand.", "data": [{"variants_of": "B1", "test": "yeast display scFab, FACS + sequencing", "settings": "with MET", "how_it_was_run": "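A heavy-chain CDR mutant scFab library on yeast was enriched magnetically with HGFR-Fc-coated Protein A beads for two rounds and then by FACS after labelling with 1 nM HGFR-Fc and anti-Myc in PBSB with 1% milk for 3 h at room temperature, gating the top 50% antigen-positive cells. Antigen binding was judged positive if a sequence turned up in both antigen-positive deep-sequencing samples and negative if it turned up only in the input.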", "values": [{"variant": "DAGRGDGF", "antigen binding call": "no binding"}, {"variant": "DARRGAGV", "antigen binding call": "binds"}, {"variant": "YATGGYAV", "antigen binding call": "no binding"}, {"variant": "DAAGAAGV", "antigen binding call": "no binding"}, {"variant": "YRRRGAGV", "antigen binding call": "binds"}, {"variant": "VATGGYAV", "antigen binding call": "no binding"}, {"variant": "YRRRGFGV", "antigen binding call": "binds"}, {"variant": "DATGGYAV", "antigen binding call": "binds"}, {"variant": "DAGGAAGV", "antigen binding call": "no binding"}, {"variant": "YKRRDFGV", "antigen binding call": "no binding"}, {"variant": "VTGTGAVV", "antigen binding call": "no binding"}, {"variant": "VEGTNDVV", "antigen binding call": "no binding"}, {"variant": "AKRGSAAV", "antigen binding call": "no binding"}, {"variant": "YTRAGAAA", "antigen binding call": "no binding"}, {"variant": "YKRGGAAA", "antigen binding call": "binds"}, {"variant": "YKRGSAAA", "antigen binding call": "binds"}, {"variant": "VKGRAAVA", "antigen binding call": "no binding"}, {"variant": "VKRGSAAV", "antigen binding call": "binds"}, {"variant": "VTTKSAAV", "antigen binding call": "no binding"}, {"variant": "DKEGGAAA", "antigen binding call": "no binding"}, {"variant": "VKRGSAAA", "antigen binding call": "binds"}, {"variant": "FKRKAAAA", "antigen binding call": "no binding"}, {"variant": "YARADAAA", "antigen binding call": "no binding"}, {"variant": "DAGTGDGV", "antigen binding call": "no binding"}, {"variant": "DEGRGDGV", "antigen binding call": "no binding"}, {"variant": "VTGESAAV", "antigen binding call": "no binding"}, {"variant": "DEARSDGA", "antigen binding call": "no binding"}, {"variant": "FRRRGSSD", "antigen binding call": "binds"}, {"variant": "YRRRGASD", "antigen binding call": "binds"}, {"variant": "YRRRGSSD", "antigen binding call": "binds"}, {"variant": "FRTRGSSD", "antigen binding call": "binds"}, {"variant": "FRREGSSD", "antigen binding call": "no binding"}, {"variant": "YRRRGYSD", "antigen binding call": "no binding"}, {"variant": "YAGTGDLV", "antigen binding call": "no binding"}, {"variant": "YRTRSAGA", "antigen binding call": "binds"}, {"variant": "DETRSAGA", "antigen binding call": "no binding"}, {"variant": "VRTRSFGA", "antigen binding call": "no binding"}, {"variant": "YRTRSSGA", "antigen binding call": "binds"}, {"variant": "SGRGNDAV", "antigen binding call": "no binding"}, {"variant": "DARGGAAV", "antigen binding call": "no binding"}, {"variant": "YRRGAAAV", "antigen binding call": "binds"}, {"variant": "YRKGGAAV", "antigen binding call": "binds"}, {"variant": "ARRGAYGV", "antigen binding call": "no binding"}, {"variant": "YRRGGYAV", "antigen binding call": "binds"}, {"variant": "YARAGYAV", "antigen binding call": "no binding"}, {"variant": "YRTRGYAV", "antigen binding call": "no binding"}, {"variant": "YRRGGAAV", "antigen binding call": "binds"}, {"variant": "YTRGADGV", "antigen binding call": "no binding"}, {"variant": "AEGTSAVF", "antigen binding call": "no binding"}, {"variant": "DAGGGDGA", "antigen binding call": "no binding"}, {"variant": "AARADFGV", "antigen binding call": "no binding"}, {"variant": "ATTKSDGA", "antigen binding call": "no binding"}, {"variant": "VRTRGSWD", "antigen binding call": "binds"}, {"variant": "YRTRGSWD", "antigen binding call": "binds"}, {"variant": "VATRGFWD", "antigen binding call": "no binding"}, {"variant": "YRTRSSWD", "antigen binding call": "binds"}, {"variant": "DATRSSWD", "antigen binding call": "no binding"}, {"variant": "DRGKNDGD", "antigen binding call": "no binding"}]}]}
